# Source: PubChem (NMMLSC)
# RGS4-Gao reg: human RGS4-Galphao interaction regulation; 220,000 compounds, 0.33% hits; Multiplexed bead flow cytometry, RGS4-Galphao binding; actives lie on both sides; P09471; binding response (% of control), % at 10 µM; in the data active means binding response below about 49% or above about 150%; inactive means in between;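 further: fluorescent Galphao activated with aluminum fluoride binding bead-coupled RGS4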
# Target sequence (P09471 whole entry, looked up): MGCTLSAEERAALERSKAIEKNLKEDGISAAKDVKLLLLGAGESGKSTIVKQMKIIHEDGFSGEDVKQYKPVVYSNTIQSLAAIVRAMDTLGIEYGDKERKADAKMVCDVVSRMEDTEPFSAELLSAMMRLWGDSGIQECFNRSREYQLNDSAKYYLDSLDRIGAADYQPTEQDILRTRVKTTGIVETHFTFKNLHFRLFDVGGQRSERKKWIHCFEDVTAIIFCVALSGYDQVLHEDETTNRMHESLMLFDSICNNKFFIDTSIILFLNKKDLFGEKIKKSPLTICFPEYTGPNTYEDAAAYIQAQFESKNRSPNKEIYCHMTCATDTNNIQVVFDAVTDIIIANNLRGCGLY
# RGS7-Gao: modulates binding of RGS7 to human Galphao. Multiplexed bead flow cytometry; actives lie on both sides. AID 1439. 220,000 compounds, 0.35% hits. binding response (% of control), % at 10 µM. P09471; in the data active means binding response below about 49% or above about 150%; inconclusive means no clear call, values can overlap the other calls; inactive means in between;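 further: fluorescent Galphao held in activated GDP-AlF4 state binding bead-coupled RGS7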
# Avidin bead fluor: avidin bead compound fluorescence profile; Avidin beads, compound fluorescence 488/530 nm, flow cytometry; stronger effect = higher value; 220,000 compounds, 0.38% hits; fluorescence (KMESF) at 10 µM; in the data active means fluorescence above about 47
# GSH bead fluor: GSH bead compound fluorescence profile. AID 1776. fluorescence (KMESF) at 10 µM. GSH beads flow cytometry, compound fluorescence 488/530 nm; stronger effect = higher value. 190,000 compounds, 0.25% hits; in the data active means fluorescence above about 89;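 further: glutathione beads carrying GST-tagged Bcl family fusion proteins plus one bare bead set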
# RGS8-Gao reg: modulates binding of RGS8 to human Galphao; multiplexed bead flow cytometry; actives lie on both sides; P09471; AID 1423; 220,000 compounds, 0.34% hits; response (percent of control binding), % at 10 µM; in the data active means response below about 60% or above about 140%; inactive means in between;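 further: Galphao activated as the GDP aluminium fluoride complex binding bead-coupled RGS8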
# RGS16-Gao: RGS16-Galphao interaction regulator (human); O15492+P09471; bead-based flow cytometry RGS16-Galphao binding, fluorescence; actives lie on both sides; binding response (% of control), % at 10 µM; 220,000 compounds, 0.38% hits;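 further: Galphao activated by GDP with aluminum fluoride before binding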
# RGS-Gao: modulates binding between human RGS4 and Galphao. shares compounds with RGS16-Gao. multiplexed bead flow cytometry, RGS–Galpha-o binding. RGS4–Galpha-o binding response, % at 10 µM. 1,600 compounds, 99% hits. AID 1504;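 further: fluorescently labeled Galpha-o bound to GDP with aluminium fluoride binding biotinylated RGS beads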
# Target sequence (P09471 whole entry, looked up): as above
# Target sequence (P49798 whole entry, looked up): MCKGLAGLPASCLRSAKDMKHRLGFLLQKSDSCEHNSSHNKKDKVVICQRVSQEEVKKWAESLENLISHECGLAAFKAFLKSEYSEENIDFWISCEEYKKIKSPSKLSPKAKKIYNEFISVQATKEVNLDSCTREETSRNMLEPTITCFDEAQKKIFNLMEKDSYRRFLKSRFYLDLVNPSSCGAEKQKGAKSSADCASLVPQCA
# Avidin counter: counter-screen: compounds disrupting biotin binding to avidin beads. shares compounds with RGS16-Gao. streptavidin beads, fluorescein-biotin binding, flow cytometry. inhibition, % at 10 µM. 1,700 tested, under 10 active. AID 1783;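 active means inhibition above 50%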;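 further: median green fluorescence of gated singlet beads compared with DMSO control wells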
# RGS8-Gao single: RGS8-Galphao interaction regulation, single point confirmation | shares compounds with RGS16-Gao | bead-based flow cytometry RGS8-Galphao binding, fluorescence; actives lie on both sides | binding response (% of control), % at 10 µM | 1,700 compounds, 3% hits; in the data active means binding response below about 72% or above about 130%; inactive means in between;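 further: Galphao activated as GDP AlF4 complex before binding bead RGS8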
# RGS7-Gao confirm: RGS7-Galphao interaction regulation, single point confirmation | shares compounds with RGS16-Gao | bead-based flow cytometry RGS7-Galphao binding; actives lie on both sides | response (percent of control binding), % at 10 µM | 1,700 compounds, 7.8% hits; in the data active means response below about 75% or above about 130%; inactive means in between;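 further: fluorescent Galphao activated with GDP and aluminum fluoride binding bead-coupled RGS7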
# RGS16-Gao single: RGS16-Galphao interaction regulation, single point confirmation. 1,700 compounds, 4% hits. response (% of control binding), % at 10 µM. AID 1838. bead-based flow cytometry, RGS16-Galphao binding; actives lie on both sides. shares compounds with RGS16-Gao; in the data active means response below about 74% or above about 130%; inactive means in between;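 further: Galphao activated as the GDP aluminium fluoride complex binding bead-coupled RGS16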
# RGS4-Gao confirm: RGS4-Galphao interaction regulation, single point confirmation. RGS4-Galphao binding, multiplexed bead flow cytometry; actives lie on both sides. binding response (% of control), % at 10 µM. shares compounds with RGS16-Gao. 1,700 compounds, 4% hits; in the data active means binding response below about 74% or above about 130%; inactive means in between
# RGS19-Gao conf: confirmation of regulators of human RGS19-Galphao interaction. shares compounds with RGS16-Gao. bead-based flow cytometry RGS19-Galphao binding; actives lie on both sides. response (percent of control binding), % at 10 µM. 1,700 compounds, 5% hits. AID 1841; in the data active means response below about 50% or above about 160%; inactive means in between
# Numbers stand for hits; i = inactive; ? = inconclusive; nt = no result shown; [ ] = remark or other dose. Rows were chosen to be rich in hits. Some 1.2% of all compounds tested hit in one or more screens of this group. Unless noted, how the calls were made is not given here.
SMILES,RGS4-Gao reg,RGS7-Gao,Avidin bead fluor,GSH bead fluor,RGS8-Gao reg,RGS16-Gao,RGS-Gao,Avidin counter,RGS8-Gao single,RGS7-Gao confirm,RGS16-Gao single,RGS4-Gao confirm,RGS19-Gao conf
Fc1ccc(N/N=C/c2ccncc2)c(F)c1,i,i,i,i,i,i,nt,nt,nt,nt,nt,nt,nt
CCN(CC(=O)Nc1cccc(OC)c1)c1ncnc2sc(C)c(C)c12,i,i,i,i,i,i,nt,nt,nt,nt,nt,nt,nt
N/C(Cc1nc(-c2ccc(Br)cc2)cs1)=N\O,i,i,i,i,i,i,nt,nt,nt,nt,nt,nt,nt
COc1ccc(N(CC(=O)Nc2ccc(F)c(Cl)c2)S(=O)(=O)c2c(C)noc2C)cc1,i,i,i,i,i,i,nt,nt,nt,nt,nt,nt,nt
Cc1noc(C)c1COc1cccc(C(=O)N2CCc3ccccc32)c1,i,i,i,i,i,i,nt,nt,nt,nt,nt,nt,nt
Cc1ccc(-n2ncc3c(=O)[nH]c(SCC(=O)N4CCC(C)CC4)nc32)cc1C,i,i,i,i,i,185[activator],112,i,i,i,i,i,i
CN(C)CCCN(C(=O)c1ccco1)c1nc2ccc(F)cc2s1,i,?,i,i,i,i,nt,nt,nt,nt,nt,nt,nt
COc1ccc(N(CC(=O)Nc2ccc(OC)c(Cl)c2)S(=O)(=O)c2c(C)noc2C)cc1,i,i,i,i,140.8[activator],227.2[activator],116.2,i,i,i,i,i,i
CCOc1ccc(NC(=S)Nc2ccc(OCC)cc2)cc1,i,i,i,i,i,i,nt,nt,nt,nt,nt,nt,nt
Cc1cccc(NCc2cc(Cl)cc(Cl)c2O)n1,274[activator],278[activator],175,i,i,323[activator],nt,i,i,i,i,i,i
O=C(CCN1C(=O)/C(=C/c2ccccc2Cl)SC1=S)NC1=NCCS1,i,i,i,i,157.3[activator],i,127.0,i,i,i,i,i,i
CCNC(=O)c1cc2ccccc2o1,10.4,14.7,i,i,16.5,11.2,nt,i,i,i,i,i,i
Cn1cnc(S(=O)(=O)Nc2ccccc2C(=O)NCC2CC2)c1,i,?,i,nt,i,i,nt,nt,nt,nt,nt,nt,nt
Cc1ccc(C)n1-c1ccccc1N1CCCCC1,i,i,i,i,i,i,nt,nt,nt,nt,nt,nt,nt
CC(=O)c1ccc(NC(=O)C(C)N2CCN(C/C=C/c3ccccc3)CC2)cc1 (stereo unspecified),162[activator],151[activator],i,246,i,i,nt,i,i,i,i,i,i
NNC(=O)c1cc2cc(OC(F)(F)F)ccc2[nH]1,i,?,i,nt,i,i,nt,nt,nt,nt,nt,nt,nt
O=C(Nc1ccccc1F)c1ccc(COc2ccc(Cl)cc2Cl)o1,i,i,i,i,i,i,nt,nt,nt,nt,nt,nt,nt
CCOC(=O)C1=NN(C(=O)COc2ccccc2)C(O)(c2ccc(Br)cc2)C1 (stereo unspecified),i,i,i,i,i,i,nt,nt,nt,nt,nt,nt,nt
Cc1ccc(-c2c[n+](CC(=O)OCc3ccccc3)c3n2CCC3)cc1,11.9,9.5,i,i,12.7,7.7,nt,i,i,i,i,i,i
Cc1cc(NC(=O)c2ccccc2)n(C(C)(C)C)n1,i,?,i,nt,i,i,nt,nt,nt,nt,nt,nt,nt
Cc1ccc(C)c(Sc2ccc(NC(=O)CCl)cc2)c1,i,i,i,i,i,299.1[activator],114.8,nt,nt,nt,nt,nt,nt
O=C(COc1ccc(/C=N/NC(=O)c2cc3ccccc3o2)cc1Cl)Nc1ccccc1,373[activator],218[activator],49,116,225[activator],i,nt,i,i,i,i,i,166[activator]
Cc1cccc(C)c1OCC(O)CNC(C)C (stereo unspecified),i,i,i,i,i,i,nt,nt,nt,nt,nt,nt,nt
O=C(COc1ccc(Br)cc1)N1CCN(c2ccc([N+](=O)[O-])c(N3CCCCC3)c2)CC1,i,i,i,i,i,i,nt,nt,nt,nt,nt,nt,nt
CCCCNC(=O)COC(=O)CNC(=O)c1cc(Cl)cc([N+](=O)[O-])c1,i,i,i,i,i,i,nt,nt,nt,nt,nt,nt,nt
SMILES,RGS4-Gao reg,RGS7-Gao,Avidin bead fluor,GSH bead fluor,RGS8-Gao reg,RGS16-Gao,RGS-Gao,Avidin counter,RGS8-Gao single,RGS7-Gao confirm,RGS16-Gao single,RGS4-Gao confirm,RGS19-Gao conf
COC(=O)C(C)NC(=O)c1ccc(C(C)(C)C)cc1 (stereo unspecified),i,i,i,i,i,i,nt,nt,nt,nt,nt,nt,nt
COc1ccc(CN2CCNC(=O)C2CC(=O)NCCC2=CCCCC2)cc1OC (stereo unspecified),i,i,i,i,i,i,nt,nt,nt,nt,nt,nt,nt
COc1ccc2nc(SCC(=O)Nc3ccccc3C#N)[nH]c2c1,i,i,i,i,i,i,nt,nt,nt,nt,nt,nt,nt
COC1CCN(C(=O)CC2C(=O)NCCN2CC(C)(C)C)CC1 (stereo unspecified),10.0,2.1,i,i,17.3,5.7,nt,i,i,i,i,i,i
Cn1nc(Oc2nc(N3CCOCC3)nc(N3CCOCC3)n2)ccc1=O,-23,-4.9,i,i,12,i,nt,i,i,i,i,i,i
N#CCSc1nnc2sc3ccccc3n12,i,i,i,i,i,i,nt,nt,nt,nt,nt,nt,nt
CCCCN(C)C(=O)C1CCN(CCCc2ccccc2)CC1,i,169.8[activator],291,i,i,i,120.9,nt,nt,nt,nt,nt,nt
FC(F)Sc1nc(-c2ccccc2)c(-c2ccccc2)n1C(F)F,i,174[activator],100,i,i,i,117,i,i,i,i,i,i
Cc1ccc(NC(=O)c2cncc(Br)c2)c(O)c1,i,i,i,i,i,i,nt,nt,nt,nt,nt,nt,nt
CC(=O)Nc1ccc(C(=O)OC2CCOC2=O)cc1 (stereo unspecified),i,i,i,i,i,i,nt,nt,nt,nt,nt,nt,nt
CCOc1ccccc1N1CCN(C(=O)c2ccc3[nH]c4c(c3c2)CCCC4)CC1,i,i,i,i,i,24.4,83.6,i,i,i,i,i,i
COCCNC(=O)c1cc(Sc2nnc(C)s2)nc2ccccc12,36.3,?,i,nt,59.7,i,nt,i,i,i,i,i,i
CCOc1ccccc1N1CCN(C(=O)c2ccncc2)CC1,i,i,i,i,i,i,nt,nt,nt,nt,nt,nt,nt
COc1cc(OC)cc(C(=O)N2CCN(C(=O)COc3ccc4ccccc4c3)CC2)c1,i,i,i,i,i,i,nt,nt,nt,nt,nt,nt,nt
CC(=O)Nc1ccc(-c2nnn(CC(=O)c3ccc(F)cc3)n2)cc1Cl,i,?,i,nt,i,i,nt,nt,nt,nt,nt,nt,nt
